Test results as given in article PMC11102866, “Nucleosome-bound NR5A2 structure reveals pioneer factor mechanism by DNA minor groove anchor competition”.
Changes are numbered by the printed parent chain. Names may count otherwise.

B1: 101 (nucleosome)
DNA 1: ATCCTGGAGAATCCCGGTGCCGAGGCCGCTCAATTGGTCGTAGACAGCTCTAGCACCGCTTAAACGCACGTACGCGCTGTCCCCCGCGTTTTAACCGCCAAGGTCAAGGCCACCTAGTCTCCAGGCACGTGTCAGATATATACATCCTGTGAT
DNA 2: ATCACAGGATGTATATATCTGACACGTGCCTGGAGACTAGGTGGCCTTGACCTTGGCGGTTAAAACGCGGGGGACAGCGCGTACGTGCGTTTAAGCGGTGCTAGAGCTGTCTACGACCAATTGAGCGGCCTCGGCACCGGGATTCTCCAGGAT
modifications: reconstituted with mouse histones H2A, H2B, H3.3 and H4
B2: 97 (nucleosome)
DNA 1: ATCCTGGAGAATCCCGGTGCCGAGGCCGCTCAATTGGTCGTAGACAGCTCTAGCACCGCTTAAACGCACGTACGCGCTGTCCCCCGCGTTTTAACCGCCTCAAGGCCAACTCCCTAGTCTCCAGGCACGTGTCAGATATATACATCCTGTGAT
DNA 2: ATCACAGGATGTATATATCTGACACGTGCCTGGAGACTAGGGAGTTGGCCTTGAGGCGGTTAAAACGCGGGGGACAGCGCGTACGTGCGTTTAAGCGGTGCTAGAGCTGTCTACGACCAATTGAGCGGCCTCGGCACCGGGATTCTCCAGGAT
modifications: reconstituted with mouse histones H2A, H2B, H3.3 and H4
B3: 98 (nucleosome)
DNA 1: B2 DNA 1 with T100A, C101T, A102C, G104A, C106G, A108C
DNA 2: B2 DNA 2 with T46G, G48C, C50T, T52G, G53A, A54T
modifications: reconstituted with mouse histones H2A, H2B, H3.3 and H4
B4: 99 (nucleosome)
DNA 1: ATCCTGGAGAATCCCGGTGCCGAGGCCGCTCAATTGGTCGTAGACAGCTCTAGCACCGCTTAAACGCACGTACGCGCTGTCCCCCGCGTTTTAACCGCCAATCAAGGCCATCCCTAGTCTCCAGGCACGTGTCAGATATATACATCCTGTGAT
DNA 2: ATCACAGGATGTATATATCTGACACGTGCCTGGAGACTAGGGATGGCCTTGATTGGCGGTTAAAACGCGGGGGACAGCGCGTACGTGCGTTTAAGCGGTGCTAGAGCTGTCTACGACCAATTGAGCGGCCTCGGCACCGGGATTCTCCAGGAT
modifications: reconstituted with mouse histones H2A, H2B, H3.3 and H4
B5: 100 (nucleosome)
DNA 1: B1 DNA 1 with G103T, T104C, C105A, A107G, G109C, C111A, A112C
DNA 2: B4 DNA 2 with A43T, T44G, G46C, C48T, T50G, G51A, A52C
modifications: reconstituted with mouse histones H2A, H2B, H3.3 and H4
B6: 88 (nucleosome)
DNA 1: ATCCTGGAGAATCCCGGTGCCGAGGCCGCTCAATTGGTCGTAGACAGCTCTAGCACCGCTTAAACGCACGTACGCGCTGTCCCCCGCGTTTCAAGGCCAAAGGGGATTACTCCCTAGTCTCCAGGCACGTGTCAGATATATACATCCTGTGAT
DNA 2: ATCACAGGATGTATATATCTGACACGTGCCTGGAGACTAGGGAGTAATCCCCTTTGGCCTTGAAACGCGGGGGACAGCGCGTACGTGCGTTTAAGCGGTGCTAGAGCTGTCTACGACCAATTGAGCGGCCTCGGCACCGGGATTCTCCAGGAT
modifications: reconstituted with mouse histones H2A, H2B, H3.3 and H4
B7: 95 (nucleosome)
DNA 1: B1 DNA 1 with C98T, T104C, A107T, G108T, G109A, C111T, A112C
DNA 2: B1 DNA 2 with T42G, G43A, C45T, C46A, T47A, A50G, G56A
modifications: reconstituted with mouse histones H2A, H2B, H3.3 and H4
B8: 90 (nucleosome)
DNA 1: B6 DNA 1 with C92T, A93T, A94C, G95A, G96A, C97G, C98G, A99C, A100C
DNA 2: B6 DNA 2 with T54G, T55G, G56C, G57C, C58T, C59T, T60G, T61A, G62A
modifications: reconstituted with mouse histones H2A, H2B, H3.3 and H4
B9: 11 (nucleosome)
DNA 1: B6 DNA 1 with C14T, G16A, G17A, T18G, G22A, C92T, G95C, G96C, C97G, A99C
DNA 2: B6 DNA 2 with T55G, G57C, C58G, C59G, G62A, C132T, A136C, C137T, C138T, G140A
modifications: reconstituted with mouse histones H2A, H2B, H3.3 and H4
B10: 94 (nucleosome)
DNA 1: B6 DNA 1 with C92T, G95C, G96C, C97T, A101G, G103C, G104C, G105A
DNA 2: B6 DNA 2 with C49T, C50G, C51G, T53C, G57A, C58G, C59G, G62A
modifications: reconstituted with mouse histones H2A, H2B, H3.3 and H4
B11: 5 (nucleosome)
DNA 1: B6 DNA 1 with A8T, G9C, T12G, C13G, G16A, C92T, G95C, G96C, C97G, A99C
DNA 2: B6 DNA 2 with T55G, G57C, C58G, C59G, G62A, C138T, G141C, A142C, C145G, T146A
modifications: reconstituted with mouse histones H2A, H2B, H3.3 and H4
B12: 96 (nucleosome)
DNA 1: B2 DNA 1 with C99T, T100C, C101A, A103G, G105C, C107A, A108T
DNA 2: B2 DNA 2 with T46A, G47T, C49G, T51C, G53T, A54G, G55A
modifications: reconstituted with mouse histones H2A, H2B, H3.3 and H4
B13: 92 (nucleosome)
DNA 1: B2 DNA 1 with C95T, G97A, C98A, C99G, T100G, A102C, C106A, C107T, A108T
DNA 2: B2 DNA 2 with T46A, G47A, G48T, T52G, A54C, G55C, G56T, C57T, G59A
modifications: reconstituted with mouse histones H2A, H2B, H3.3 and H4
B14: 93 (nucleosome)
DNA 1: B6 DNA 1 with C92T, G95C, G96T, C98A, A100G, A101G, G102C, G103C, G104A
DNA 2: B6 DNA 2 with C50T, C51G, C52G, T53C, T54C, G56T, C58A, C59G, G62A
modifications: reconstituted with mouse histones H2A, H2B, H3.3 and H4
B15: 91 (nucleosome)
DNA 1: B6 DNA 1 with C92T, A94T, G95C, G96A, C97A, C98G, A99G, A100C, A101C, G102A
DNA 2: B6 DNA 2 with C52T, T53G, T54G, T55C, G56C, G57T, C58T, C59G, T60A, G62A
modifications: reconstituted with mouse histones H2A, H2B, H3.3 and H4
B16: 89 (nucleosome)
DNA 1: B6 DNA 1 with C92T, A93C, G95A, C97G, A99C
DNA 2: B6 DNA 2 with T55G, G57C, C59T, T61G, G62A
modifications: reconstituted with mouse histones H2A, H2B, H3.3 and H4

The binders below were run against NR5A2 wild type;histone octamer (Homo sapiens;, UniProt O00482;C0HKE1;Q6ZWY9;P84244;P62806 1-541;2-130;2-126;2-136;2-103, |) (assay: SeEN-seq (EMSA of nucleosome library followed by sequencing); 0.8 uM human NR5A2; 20 mM Tris-HCl pH 7.5, 120 mM NaCl, 1 mM MgCl2, 10 uM ZnCl2, 1 mM DTT, 100 ug/ml BSA, room temperature, 30 min; 0.1 uM nucleosome library; high values mean tight binding).

In order of rising binding signal:
1. B4  0.545 log2 enrichment (bound/unbound, relative to Widom 601)
2. B6  0.636 log2 enrichment (bound/unbound, relative to Widom 601)
3. B5  0.655 log2 enrichment (bound/unbound, relative to Widom 601)
4. B16  0.658 log2 enrichment (bound/unbound, relative to Widom 601)
5. B3  0.701 log2 enrichment (bound/unbound, relative to Widom 601)
6. B13  0.711 log2 enrichment (bound/unbound, relative to Widom 601)
7. B15  0.711 log2 enrichment (bound/unbound, relative to Widom 601)
8. B2  0.742 log2 enrichment (bound/unbound, relative to Widom 601)
9. B8  0.821 log2 enrichment (bound/unbound, relative to Widom 601)
10. B14  0.842 log2 enrichment (bound/unbound, relative to Widom 601)
11. B12  1.16 log2 enrichment (bound/unbound, relative to Widom 601)
12. B10  1.36 log2 enrichment (bound/unbound, relative to Widom 601)
13. B7  1.87 log2 enrichment (bound/unbound, relative to Widom 601)
14. B1  2.38 log2 enrichment (bound/unbound, relative to Widom 601)
15. B9  4.08 log2 enrichment (bound/unbound, relative to Widom 601)

Each binder was assayed against mouse Nr5a2 wild type;histone octamer (Mus musculus;, UniProt P45448;C0HKE1;Q6ZWY9;P84244;P62806 1-560;2-130;2-126;2-136;2-103, |) (assay: SeEN-seq (EMSA of nucleosome library followed by sequencing); 1.2 uM mouse Nr5a2; 20 mM Tris-HCl pH 7.5, 120 mM NaCl, 1 mM MgCl2, 10 uM ZnCl2, 1 mM DTT, 100 ug/ml BSA, room temperature, 30 min; 0.1 uM nucleosome library; high values mean tight binding).

In order of falling binding signal:
1. B9  4.04 log2 enrichment (bound/unbound, relative to Widom 601)
2. B1  1.47 log2 enrichment (bound/unbound, relative to Widom 601)
3. B7  1.29 log2 enrichment (bound/unbound, relative to Widom 601)
4. B10  1.22 log2 enrichment (bound/unbound, relative to Widom 601)
5. B11  1.14 log2 enrichment (bound/unbound, relative to Widom 601)
6. B12  1.04 log2 enrichment (bound/unbound, relative to Widom 601)
7. B13  0.905 log2 enrichment (bound/unbound, relative to Widom 601)
8. B14  0.875 log2 enrichment (bound/unbound, relative to Widom 601)
9. B15  0.746 log2 enrichment (bound/unbound, relative to Widom 601)
10. B2  0.636 log2 enrichment (bound/unbound, relative to Widom 601)
11. B6  0.614 log2 enrichment (bound/unbound, relative to Widom 601)
12. B16  0.574 log2 enrichment (bound/unbound, relative to Widom 601)
13. B3  0.557 log2 enrichment (bound/unbound, relative to Widom 601)
14. B8  0.52 log2 enrichment (bound/unbound, relative to Widom 601)
15. B5  0.488 log2 enrichment (bound/unbound, relative to Widom 601)
16. B4  0.468 log2 enrichment (bound/unbound, relative to Widom 601)
